PfHsp40 yeast – rescue of PfHsp40-mediated yeast toxicity; S. cerevisiae expressing PfHsp40, growth rescue, ATP luminescence; growth rescue, % at 12.5 µM; actives 0.68% (n = 340,000); AID 504582; in the data active means growth rescue above about 28%, passing the limit was not always enough; inconclusive means no clear call, values can overlap the other calls;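 further: yeast W303a lacking pdr1 and pdr3 grown in galactose medium; growth measured after three days at 30 °C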
MazEF act – MazEF (E. coli) toxin RNase activation. AID 504720. actives 0.32% (n = 350,000). activation, % at 20 µM. P0AE70. FAM/BHQ RNA-DNA oligo cleavage fluorescence, 5 h; in the data active means activation above about 50%
BoNT F protease – BoNT F light chain protease inhibition; Multiplex microsphere protease cleavage assay, flow cytometry; inhibition, % at 10 µM; actives 0.22% (n = 360,000); in the data active means inhibition above about 35%, passing the limit was not always enough; inconclusive means no clear call, values can overlap the other calls; further: plate controls were buffer without enzyme for full effect and enzyme alone for no effect
BoNT A protease – blocks Botulinum neurotoxin A light chain protease; multiplex microsphere protease substrate cleavage, flow cytometry; actives 0.17% (n = 360,000); AID 588499; inhibition, % at 10 µM; further: plate controls were buffer without enzyme for full effect and enzyme alone for no effect
Anthrax LF prot – blocks Bacillus anthracis lethal factor protease. P15917. multiplex microsphere protease cleavage assay, LF. inhibition, % at 10 µM. actives 0.12% (n = 360,000); further: plate controls were buffer without enzyme for full effect and enzyme alone for no effect
Autofluor counter – counter-screen for toxin protease inhibitors: compound fluorescence; compound autofluorescence counterscreen, microsphere flow cytometry; stronger effect = higher value; fluorescence intensity (no concentration beside the values); actives 3.1% (n = 360,000); AID 624483; in the data active means fluorescence intensity above about 16000; inconclusive means no clear call, values can overlap the other calls
* hit, by the source's call; ? = inconclusive; / = no result shown; + = active, no number; ! = repeats disagree. Hits are enriched below; roughly 4.3% of the tested compounds scored in any of these assays. Unless noted, no stated cut-off is given here; in the data, active means inhibition above about 30%; inconclusive means no clear call, values can overlap the other calls; inactive means below that.

SMILES	PfHsp40 yeast	MazEF act	BoNT F protease	BoNT A protease	Anthrax LF prot	Autofluor counter
S=c1nc(-c2sccc2OCc2ccc(Cl)cc2Cl)[nH][nH]1	44.7*	27.7	2.9	0.3	-8.6	4127
CC1CC(=O)NN1C(=O)c1ccccc1 (stereo unspecified)	0.1	5.2	?	?	-10.0	3863
CSc1nnc(N2C(=O)C(O)=C(C(=O)c3ccco3)C2c2ccccc2)s1 (stereo unspecified)	-0.7	53.8*	3.0	2.0	1.8	4601
O=C(COC(=O)[C@H](Cc1ccccc1)NC(=O)c1cccs1)NC1CCCCC1	0.5	2.4	-1.5	-0.4	-0.9	2648
Cc1ccc(CSc2nnc(CC(=O)Nc3ccc(C)cc3)n2C)cc1	0.4	-3.2	2.8	1.6	-0.6	19547*
N#C/C(=C\c1c(Cl)cccc1Cl)c1nc2ccccc2o1	1.1	-18.0	49.1*	7.5	7.6	6198
CC(C)CCn1cnc2c(NCc3ccccc3)ncnc21	0.7	1.3	-4.1	-2.1	-1.6	24204*
O=C(COc1ccc(Nc2ccccc2)cc1)OCC(=O)N1CCCCC1	0.5	-7.4	-6.6	-0.3	-4.7	4055
O=C(O)c1sccc1Oc1ccc(NS(=O)(=O)c2cccc(F)c2)cc1	0.3	9.9	-15.4	-14.6	2.0	3144
CCCCN(C(=O)C1CC(=O)N(CCc2ccc(OC)c(OC)c2)C1)c1c(N)n(CCCC)c(=O)[nH]c1=O (stereo unspecified)	-2.6	1.0	14.4	1.0	-6.9	?
C=CCC(C(=O)OC)(C(=O)OC)c1ccc([N+](=O)[O-])cn1	-0.3	-0.3	-2.1	?	2.0	22956*
CC(C)(C)OC(=O)C[C@@H]1C/C=C\C[C@@H](CC(=O)N[C@@H](CO)Cc2ccccc2)C(=O)NC[C@@H](c2ccccc2)OC1=O	-0.2	-2.3	-1.4	0.3	-1.3	3500
CCOc1cccc(-c2nnc3sc(-c4cccs4)nn23)c1	0.3	9.0	-0.3	-1.5	1.1	17165*
CCc1c(C)[nH]n(-c2ccc(Oc3ccccc3)c(S(=O)(=O)O)c2)c1=O	1.7	-4.7	-1.6	?	-0.8	22582*
Cc1ccc(N2CN=C3SCC(=O)N3C2)cc1C	-1.0	7.4	2.8	0.3	1.5	2591
COc1ccccc1N(CC(=O)NCC1CCCO1)C(=O)CNS(=O)(=O)c1ccc(Cl)cc1 (stereo unspecified)	0.0	4.4	-2.3	0.0	-3.2	4431
COc1ccc(S(=O)(=O)Nc2cc3c4c(c2)CC(=O)N4CCC3)cc1C	-0.3	5.3	-14.7	-5.0	-2.8	6721
CCCCC1CCC(C(=O)Nc2ccc(S(=O)(=O)Nc3nccs3)cc2)CC1 (stereo unspecified)	1.6	0.2	-3.7	?	-1.8	24211*
Cc1cccc(/C=N/NC(=O)c2cc(Br)ccc2OCc2ccccc2)n1	-0.1	125.2*	-25.2	-6.6	-8.6	4236
O=C(Nc1ccc(CN2CCOCC2)cc1)c1cccs1	-0.7	-1.8	1.9	0.9	-3.4	22111*
CC1(C)CC(=NOC(=O)c2ccccc2)CC(C)(C)N1	-0.2	1.3	2.7	2.0	1.3	19903*
Cc1cccc(C)c1NC(=O)C1c2cccc[n+]2CC(=O)N1Cc1ccc2c(c1)OCO2 (stereo unspecified)	0.5	0.3	-1.8	2.1	0.8	6074
O=C(NCC(c1ccco1)N1CCCC1)c1cc2ccccc2s1 (stereo unspecified)	1.1	-4.6	29.3	-3.5	6.2	16777*
CN(C)CCCNc1cc(C(C)(C)C)nc2c(-c3ccccc3)cnn12	1.8	24.6	/	/	/	/
CCN(CC)c1ccc(/C=N/N(c2ccccc2)c2ccccc2)c(O)c1	1.0	1.3	-31.7	-0.6	-16.3	7854
SMILES	PfHsp40 yeast	MazEF act	BoNT F protease	BoNT A protease	Anthrax LF prot	Autofluor counter
CN1C2C(Br)CCCCN2c2ccc(F)cc2S1(=O)=O (stereo unspecified)	0.4	2.7	-6.8	-1.2	1.0	3806
CN(C)CCNc1oc(-c2cccc(Cl)c2)nc1C#N	0.4	5.1	-4.3	-4.5	0.6	20990*
CC1=C[C@H]2OC(=O)[C@@H](C)[C@H]2C[C@@H]2[C@H]1C[C@@H](O)[C@@]2(C)O	39.2*	7.9	-11.9	0.6	-6.2	3466
Cc1cc(=O)[nH]c(SCc2nc3ncccn3c2Br)n1	-0.1	4.9	-4.0	-2.2	-1.2	24282*
CCC(=O)Oc1ccc2c(c1)O/C(=C\c1ccco1)C2=O	0.9	691.1*	/	/	/	/
Cc1cc(NC(=O)CSc2nc(-c3ccc(Cl)cc3)cs2)no1	0.2	77.4*	-4.5	?	-2.5	20504*
O=C(NCc1ccccn1)c1cccc([N+](=O)[O-])c1	-1.4	-7.9	-2.9	-1.8	1.5	24684*
CC(C)c1cc(-c2cc(C(=O)NCc3ccccc3)on2)nc(NCC2CC2)n1	386.6*	4.0	-2.7	0.5	6.6	3070
CCCCOC(=O)CSc1nc2ccccc2o1	/	13.3	/	/	/	/
CCOC(=O)C1CCCN(CC(=O)Nc2nccs2)C1 (stereo unspecified)	-0.1	4.2	-8.5	3.8	10.7	3760
Cc1cc(NC(=O)Nc2cccc(Cl)c2)n(-c2ccccc2)n1	-0.8	6.8	?	?	-23.9	4762
CC(C)n1nc(C(=O)Nc2nnc(SCc3c(Cl)cccc3Cl)s2)c2ccccc2c1=O	-0.2	-12.4	13.4	9.7	0.0	19535*
O=C(NC1CCCCC1)c1ccc(S(=O)(=O)NCc2ccco2)cc1	-0.6	-1.4	7.4	1.8	-5.9	21532*
O=C(Nc1ccc(Oc2cccnc2)cc1)c1ccc([N+](=O)[O-])cc1	-0.4	-10.2	-1.8	-0.2	-1.5	2603
Cc1cc(C)n2nc(S(=O)(=O)N(CC(C)C)CC(C)C)nc2n1	-0.4	6.3	-9.2	-1.8	-1.2	5107
CC(=O)c1ccc(CCCc2ccc(C(C)=O)cc2)cc1	4.2	-1.8	-4.2	-0.1	-5.6	3881
Cc1ccc(S(=O)(=O)Nc2ccccc2F)cc1C(=O)NCCCN1CCCC1=O	-0.6	3.0	-1.0	-0.8	-1.9	22774*
CN(C)C(=O)COn1c(SCC(=O)N(C)C)nc2ccccc2c1=O	0.5	-0.1	-1.2	0.4	-3.6	20262*
COc1cccc(Nc2nc3ccccc3nc2NS(=O)(=O)c2cccs2)c1	-1.0	-8.5	-2.1	?	-5.8	22498*
O=C(NCCCn1ccnc1)/C(=C/c1ccc(Cl)cc1)NC(=O)c1ccccc1	-1.0	-1.3	-21.6	-0.1	2.3	4208
COc1ccc(C2C(C#N)=C(C)NC3=C2C(=O)c2ccccc23)cc1 (stereo unspecified)	-0.9	9.1	-4.3	1.8	-1.1	9430
Cc1cc(C(=O)OCC(=O)Nc2c(Cl)cccc2Cl)c(C)o1	-0.3	5.5	-4.0	-0.1	-2.1	3057
